Records with an inconclusive call do not appear. Calls of active or inactive are those of the source. The call rests on the fitted dose curve; in most records, active means well fitted inhibition curve with a large enough effect; inconclusive means small, poorly fitted or top-dose-only effect; inactive means flat fitted curve, though single readings scatter.
These compounds were tested on CRL-7250 (assay: Cytotoxic Profiling of Annotated Libraries Using Quantitative High-Throughput Screening (AID 1296008; further: nearly all actives have a fitted effect of over 60% in size)). Details: Five cell lines viability, CellTiter-Glo ATP luminescence, 48-72 h; max response: stronger effect = lower value.
In short: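 Cells exposed to compounds for 48 or 72 hr at 37 degrees Celsius. Viability read as ATP-coupled luminescence with CellTiter-Glo after 10 min at room temperature.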
For `CC[C@]1(O)CC2CN(CCc3c([nH]c4ccccc34)[C@@](C(=O)OC)(c3cc4c(cc3OC)N(C)[C@H]3[C@@](O)(C(=O)OC)[C@H](OC(C)=O)[C@]5(CC)C=CCN6CC[C@]43[C@@H]65)C2)C1` (some centres undefined), the Potency was 259 nM (active). With `C=C1[C@@H]2CC[C@@H]3[C@@](CCC4C(C(=O)O)(C(=O)O)C[C@@H](O[C@@H]5O[C@H](CO)[C@@H](O)[C@H](O)[C@H]5OC(=O)CC(C)C)C[C@]43C)(C2)[C@H]1O` (some centres undefined) the max response was -6.97% (inactive). In the case of `CC1OC(O[C@H]2CC[C@@]3(C)C(CC[C@]4(C)C3CC=C3C5CC(C)(C)CC[C@]5(C(=O)OC5OC(CO)C(OC6OC(COC7OCC(O)C(O)C7O)C(O)C(O)C6O)C(O)C5O)CC[C@]34C)C2(C)C)C(O)C(O)C1OC1OCC(OC2OCC(O)C(O)C2O)C(O)C1O` (some centres undefined), the max response is reported as -5.53% (inactive). For `COc1ccc(Cl)c(Nc2nc3ccccc3nc2NS(=O)(=O)c2cccc(NC(=O)C(C)(C)N)c2)c1`, the max response was -18.5% (inactive). For `C=C1C(OC(C)=O)CCC2(C)CC3(OC)OC(=O)C(C)=C3CC12` (centres undefined), the max response was -3.85% (inactive). For `Cc1cc(C)c(CNC(=O)c2cc(-c3ccc(CN4CCOCC4)cc3)cc3c2cnn3C2CCCC2)c(=O)[nH]1`, the max response was 1.71% (inactive). With `C=C1CCC2C(C(C)(C)O)CCC2(C)CC(O)C(=C)CCC1O` (centres undefined) the max response was -17.3% (inactive). With `Cn1nc(C(C)(C)C)cc1C(=O)NC(Cc1cccc(Cl)c1)C(=O)NCC#N` (centres undefined) the outcome was “inactive”. For `CC(C)=CCC/C(C)=C/CCC1(C)Oc2c(c(O)cc3c2CN(C(CCC(=O)O)C(=O)O)C3=O)CC1O` (centres undefined), the max response was -8.75% (inactive).

Reference: PubChem BioAssay (NCATS)
On the % scale 0 is the no-effect control and ±100 the full control effect; potency means the concentration at half of the fitted maximal effect.
